# Data published in PubChem BioAssay AID504848 (National Center for Advancing Translational Sciences (NCATS), 2011).
# Screen size: about 2,300 compounds; about 1,400 (61%) were called active. Roughly 29% stayed inconclusive and do not appear here. Calls follow the shape of the dose curve; as a rule, active = well fitted inhibition curve with a large enough effect; inconclusive = small, poorly fitted or top-dose-only effect, or effect the other way; inactive = no such curve, though single readings can be large or run the other way. So high a share suggests a set chosen from earlier hits. Some of the results follow.
# Experiment: Confirmation screen for delayed death inhibitors of the malarial parasite plastid, 96 hour incubation; also: nearly all actives have a fitted effect of over 60% in size
# Settings: P. falciparum luciferase growth in erythrocytes; series mostly up to 28.7 µM; activity change, negative = inhibition: at the top concentration
# Summary of the method: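 Erythrocytes infected with luciferase-expressing P. falciparum (2% hematocrit, 0.1% parasitemia final) in RPMI 1640 with 0.5% Albumax, exposed to compounds 96 h at 37 C, 5% CO2. Growth inhibition read as decreased luciferase luminescence.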
# % is scaled to controls: 0 for no effect and ±100 for the full control effect; potency is read from the fitted curve at half-maximal effect.
SMILES,Potency,"activity change, negative = inhibition"
COc1cccc(NC(=O)CN2C(=O)NC3(CCCc4ccccc43)C2=O)c1 (stereo not drawn),3.98 µM (active),
Nc1nc(SCC(=O)NCC2CCCO2)[nH]c(=O)c1NC(=O)c1ccc(F)c(F)c1 (stereo not drawn),7.94 µM (active),
O=S1(=O)Nc2c(ccc3cccnc23)-c2ccccc21,1.58 µM (active),
COc1ccccc1/C=C/C(=O)/C=C/c1ccccc1O,1 µM (active),
CCOc1ccccc1CNC(=O)c1cc2oc3ccccc3c2n1CC,12.6 µM (active),
O=C(/C=C/c1ccc(Cl)c(Cl)c1)NCCCn1ccnc1,12.6 µM (active),
COc1ccc(C(C)=O)cc1CSc1nc2ccccc2c(=O)n1-c1ccccc1C,7.94 µM (active),
COc1cccc(/C=C/C(=O)c2ccc(NS(=O)(=O)c3ccc(C)cc3)cc2)c1,15.8 µM (active),
Cc1cccc(N(Cc2ccccc2)C(=O)CSC(C)C(=O)Nc2cc(C)on2)c1 (stereo not drawn),8.91 µM (active),
COC(=O)[C@@]12CCCN1[C@H](c1ccc(-c3cccc(Cl)c3)c(OC)c1)[C@H]1C(=O)N(C)C(=O)[C@H]12,1.12 µM (active),
O=C(CSc1c2c(nc3ccccc13)CCCC2)NCc1ccco1,,-8% (inactive)
O=C(NC(Cc1ccccc1)c1nc2ccccc2[nH]1)C1CC(=O)N(c2ccc3c(c2)OCCO3)C1 (stereo not drawn),14.1 µM (active),
CN(CCC#N)C(=O)COC(=O)c1ccc2[nH]c3c(c2c1)CCCC3,,-21.3% (inactive)
Cc1ccc(C)c(N(CC(=O)Nc2cc(Cl)ccc2Oc2ccccc2)S(C)(=O)=O)c1,8.91 µM (active),
CC(C)NS(=O)(=O)c1ccc(NC(=S)NC(=O)c2ccc(-c3ccccc3)cc2)cc1,5.01 µM (active),
CN1CCN(c2ccccc2NC(=O)c2cccc(OCc3ccccc3)c2)CC1,1.78 µM (active),
O=C(/C=C/c1ccncc1)c1ccc2c(c1)OCCO2,12.6 µM (active),
COc1ccc(C(=O)/C=C/C(=O)N(CC(=O)NC2CCCCC2)CC2CCCO2)c(O)c1 (stereo not drawn),12.6 µM (active),
COc1ccc(CN2CCN(C(=O)c3ccc(CNS(=O)(=O)c4ccc(C)cc4)cc3)CC2)c(OC)c1OC,11.2 µM (active),
COc1ccc(-c2cc(C(=O)Nc3cc(C)n(Cc4ccc(Cl)cc4)n3)no2)cc1OC,0.316 µM (active),
Cc1ccc(OCCn2cc(C(=S)N3CCCC3)c3ccccc32)cc1C,14.1 µM (active),
CCOC(=O)CC(Nc1nc(N2CCOCC2)nc(N2CCOCC2)n1)c1ccccc1Cl (stereo not drawn),3.98 µM (active),
CN(C)c1ccc(CNc2ncnc3sccc23)cc1,,-14.9% (inactive)
COc1ccc(CCNS(=O)(=O)c2ccc(Br)s2)cc1,,-25.4% (inactive)

SMILES,Potency,"activity change, negative = inhibition"
Cn1c(SCC(=O)N2CCCCCC2)nc2c(c1=O)SCC2,8.91 µM (active),
CCn1c(=O)c(CCC(=O)N2CCOCC2)c(C)c2c(C)nn(-c3ccccc3)c21,10 µM (active),
O=[N+]([O-])c1ccc(C(O)C[n+]2ccccc2)cc1 (stereo not drawn),10 µM (active),
COC(=O)[C@H](Cc1ccccc1)N(C)S(=O)(=O)c1cccc(S(=O)(=O)N(C)[C@@H](Cc2ccccc2)C(=O)OC)c1,14.1 µM (active),
Cc1cc(NC(=O)CSc2sc3c(O)cc(=O)[nH]c3c2C#N)ccc1Br,5.62 µM (active),
O=S(=O)(c1ccc(OCc2ccc(Br)cc2)cc1)N1CCOCC1,8.91 µM (active),
Cc1cc(C)cc(-n2c(N)c(C(=O)Nc3c(C)n(C)n(-c4ccccc4)c3=O)c3nc4ccccc4nc32)c1,3.16 µM (active),
CCc1ccc(Nc2n[n+](-c3ccccc3)c(-c3cccc(Cl)c3Cl)s2)cc1,2.82 µM (active),
O=C(NCc1ccccc1)C(c1cccnc1)N(C(=O)c1ccccn1)c1ccccc1F (stereo not drawn),,-26.2% (inactive)
CCOCCCNC(=S)N1CCN(c2nc(-c3ccccc3)cs2)CC1,12.6 µM (active),
COc1ccc(C)cc1S(=O)(=O)Nc1cccc(-c2ccc(N3CCCCCC3)nn2)c1,10 µM (active),
CCCn1c(=NC(=O)CCS(=O)(=O)c2ccccc2)sc2cc(S(N)(=O)=O)ccc21,12.6 µM (active),
O=C(N1CCOCC1)N1c2ccccc2Sc2ccccc21,,-14.8% (inactive)
CCC1CN(C(=O)N2CCC(C(=O)NCc3cccc(OC)c3OC)CC2)c2cc(C)ccc2O1 (stereo not drawn),11.2 µM (active),
CCCSc1ccc(-c2nn(-c3ccccc3)cc2/C=C(/C#N)C(=O)NCCCOC)cc1,4.47 µM (active),
CC(C)c1[nH]nc2c1C(C1C=CCCC1)C(C#N)=C(N)O2 (stereo not drawn),14.1 µM (active),
Cc1ccc(C(=O)NCCn2ccc3ccccc32)cc1[N+](=O)[O-],,-13.4% (inactive)
COc1ccccc1CNC(=O)CN1C(=O)NC(c2ccccc2)(c2ccc(C)c(C)c2)C1=O (stereo not drawn),12.6 µM (active),
Nc1nnnn1/N=C/C(Br)=C/c1ccccc1,12.6 µM (active),
CCCc1ccc(C(=O)NC(=O)c2ccccc2O)cc1,0.562 µM (active),
C(=C\c1nc(N2CCCCCC2)c2ccccc2n1)/c1ccccc1,6.31 µM (active),
COc1ccc(CN2CCC(Oc3ccc(C(=O)NCc4ccccn4)cc3)CC2)c(F)c1,12.6 µM (active),
COc1cc(C(=O)Nc2ccc(S(=O)(=O)Nc3cc(C)on3)cc2)cc(OC)c1OC,,-8.04% (inactive)
COc1cc(OC)c2c(-c3cccc(-c4cccc(N)c4)c3)cc(=O)oc2c1,10 µM (active),

SMILES,Potency,"activity change, negative = inhibition"
O=C(NCc1cccnc1)c1ccc(Cl)c(S(=O)(=O)N2CCOCC2)c1,11.2 µM (active),
O=C(OCC(=O)N1CCN(c2ccccc2)CC1)c1cc(Cl)ccc1[N+](=O)[O-],,-16.5% (inactive)
Cc1[nH]c(=O)[nH]c(=O)c1S(=O)(=O)N1CCCC(C(=O)N2CCN(c3cccc(C(F)(F)F)c3)CC2)C1 (stereo not drawn),8.91 µM (active),
CCOc1ccccc1N(CC(=O)Nc1ccc(S(=O)(=O)N2CCCC2)cc1)S(C)(=O)=O,11.2 µM (active),
O=C(NCc1ccccn1)Nc1cc(Cl)ccc1Cl,6.31 µM (active),
CCCOc1ccc(/C=C/C(=O)NC2CCCCC2)cc1OC,15.8 µM (active),
OC1(c2cccs2)CN(c2ccc(Br)cc2)C2=[N+]1CCCS2 (stereo not drawn),8.91 µM (active),
COc1cccc(NC(=O)CSc2ccc3nnc(CCNC(=O)c4ccccc4)n3n2)c1,,-98.6% (inactive)
COc1ccc(N(C)S(=O)(=O)c2cccc(C(=O)NCc3ccc(C)cc3)c2)cc1,14.1 µM (active),
CCOC(=O)c1ccc(N2N=C(C)/C(=C/C=C/c3ccco3)C2=O)cc1,5.62 µM (active),
O=C(c1ccc(S(=O)(=O)Cc2ccccc2Cl)c([N+](=O)[O-])c1)N1CCOCC1,3.98 µM (active),
Cc1cc(-c2ccc(C(C)C)c(S(=O)(=O)NCc3ccco3)c2)on1,14.1 µM (active),
Cc1ccc(Cl)cc1N1CCN(Cc2nc3c(c(=O)[nH]c(=O)n3C)n2CCc2ccccc2)CC1,3.98 µM (active),
CC(C)c1ccc(C(=O)Nc2nnc(S(=O)(=O)N3CCOCC3)s2)cc1,12.6 µM (active),
COC(=O)c1ccc(C2N=C(c3cccs3)CC(c3ccccc3O)N2)cc1 (stereo not drawn),5.62 µM (active),
COc1ccc(C(=O)/C(=C\c2ccco2)N2C=CC=CC2=C(C#N)C#N)cc1,15.8 µM (active),
CCOC(=O)N1CCN(CC(=O)c2ccc(O)cc2O)CC1,17.8 µM (active),
COc1cccc(CN(C)CC2CCCN(CCc3ccc(Cl)cc3)C2)c1OC (stereo not drawn),2.82 µM (active),
CCOc1ccc(S(=O)(=O)N2CCCC(C(=O)NC3CC3)C2)cc1Cl (stereo not drawn),10 µM (active),
CC(=O)Nc1sc(C)c(C)c1C(=O)OCC(=O)N(CC(C)C)C1CCS(=O)(=O)C1 (stereo not drawn),12.6 µM (active),
CCC(=O)N1c2ccccc2NC2=C(C(=O)CC(c3ccco3)C2)C1c1ccco1 (stereo not drawn),10 µM (active),
c1ccn2cc(C34CC5CC(CC(C5)C3)C4)nc2c1,12.6 µM (active),
CCCC(=O)N=C1SC2CS(=O)(=O)CC2N1c1ccc(CC)cc1 (stereo not drawn),14.1 µM (active),
CC1(C)Cc2nc(-c3ccccc3)nc(SCC(O)CO)c2CO1 (stereo not drawn),12.6 µM (active),

SMILES,Potency,"activity change, negative = inhibition"
C(=N\N(c1ccccc1)c1ccccc1)/c1ccccn1,,-39.2% (inactive)
Cc1cnc(CNC(=O)c2ccc3oc(Cc4ccc(Cl)cc4)nc3c2)cn1,12.6 µM (active),
CC(C)(C(=O)N[C@H](CO)c1ccccc1)C(=O)N[C@H](CO)c1ccccc1,,-4.34% (inactive)
CC(Oc1ccc(F)cc1)C(=O)Nc1ccc2ccccc2c1 (stereo not drawn),,1.14% (inactive)
Cc1cc(C)n(-c2ccc(C(=O)Nc3ccc(S(=O)(=O)NCc4ccco4)cc3)cc2)n1,8.91 µM (active),
COc1ccc(NC(=O)Cc2ccc(Cl)cc2)cc1S(=O)(=O)N1CCCCC1,14.1 µM (active),
COc1ccc(C(=O)CC(SCC(NC(C)=O)C(=O)O)c2ccc(Cl)cc2)cc1OC (stereo not drawn),11.2 µM (active),
COc1ccccc1CCC(=O)N1CCN(S(=O)(=O)c2cc(C(F)(F)F)ccc2Cl)CC1,11.2 µM (active),
CN(C)c1ccc2nc3ccc(=[N+](C)C)cc-3sc2c1,0.0631 µM (active),
COc1ccc(Nc2cc(Cl)ccc2C(=O)O)cn1,,-63.4% (inactive)
CC(C)NC(=O)c1onc(CSc2cccc3ccccc23)c1C(=O)O,,-18.8% (inactive)
CC(C)N(C(=O)CSc1nnc(-c2ccc3c(c2)OCO3)n1C)C(C)C,10 µM (active),
OC1CCN(c2c3c(nc4cc(-c5ccc(Cl)cc5)nn24)CCC3)CC1,3.98 µM (active),
COc1ccc(OC)c(NC(=O)c2ccccc2N(C)S(=O)(=O)c2ccc(C)cc2)c1,15.8 µM (active),
O=C(Nc1cccc(Br)c1)c1ccc2snnc2c1,,-6.94% (inactive)
COc1ccc(-c2cc(CNC(=O)CCl)on2)cc1,1.41 µM (active),
O=C(Nc1cc(Cl)ccc1N1CCCC1)C1=NN(c2ccccc2)C(=O)CC1,12.6 µM (active),
CC(C)N1CCc2c(sc(NC(=S)NC(=O)c3ccccc3)c2C#N)C1,2 µM (active),
CCOc1ccccc1NC(=O)c1cc(S(=O)(=O)NCc2ccco2)ccc1F,11.2 µM (active),
CC(=O)Nc1cccc(Oc2ncnc3scc(-c4ccc(C(C)C)cc4)c23)c1,6.31 µM (active),
C#CCOCCOCCOCCNc1nc(N2CCN(C(=O)Cn3cc(CC(C)O)nn3)CC2)nc(N2CCN(C(=O)[C@H](C)n3cc(CCCN=C(N)N)nn3)CC2)n1 (stereo partly drawn),15.8 µM (active),
